{
  "source": "PubChem BioAssay (NCATS)",
  "note": "Calls of active or inactive are those of the source. Calls come from the whole dose curve; as a rule, active = well fitted activation curve with a large enough effect; inconclusive = small, poorly fitted or top-dose-only effect, or effect the other way; inactive = flat fitted curve, though single readings scatter.",
  "data": [
    {"test": "Cellular Toxicity (caspase-3) Renal Proximal Tubule (AID 667);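 note: cells exposed to compound for 16 hours at 37 °C before detection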", "conditions": "renal proximal tubule cells, primary cells freshly taken from rat, solvent-only wells 0%, staurosporine 100%; series mostly up to 91.7 µM; caspase-3 activation: at the top concentration", "from_the_text": "NIH Chemical Genomics Center [NCGC]\nNIH Molecular Libraries Screening Centers Network [MLSCN]\nNational Institutes of Environmental Health Sciences [NIEHS]\nNational Toxicology Program [NTP]\nWe have developed a 1536-well cell-based assay for quantitative high throughput screening (qHTS) against a number of cell lines to determine in vitro caspase 3/7 activity of small molecules. This particular assay uses the primary kidney proximal tubule cells freshly isolated from rat.\nNCGC Assay Protocol Summary:\nThe Caspase-Glo 3/7 assay (Promega) is a homogeneous method to measure caspase-3 and caspase-7 activities in cultured cells. The quantitation of caspase 3/7 activity is based on the cleavage of a peptide-aminoluciferin substrate. After caspase cleaves the substrate the free aminoluciferin is liberated and serves as the substrate of luciferase, which generates the light. The luminescent signal is proportional to the amount of caspase 3/7 activity present.\nUsing the Caspase-Glo 3/7 assay, the amount of caspase 3/7 activity was measured in the rat kidney proximal tubule cells with complete culture medium following compound treatment for 16 hours. The assay was performed in opaque white 1536-well plates. In the screen, staurosporine and doxorubicin were used as positive controls. Library compounds were measured for their ability to cause the activation of caspase 3/7 in the cell line, as reflected by an increase in luminescence signal, in a concentration-dependent manner. Data were normalized to the controls for basal activity (DMSO only) and 100% stimulation (10 uM staurosporine). AC50 values were determined from concentration-response data modeled with the standard Hill equation.\nqHTS protocol for caspase 3/7 assay in rat kidney proximal tubule cells\n[Step] [Parameter] [Value] [Description]\n1. Reagent; 5 uL; 1000 rat kidney proximal tubule cells/well\n2. Time; 5 hr; 37 °C incubation\n4. Controls; 23 nL; doxorubicin 7 pM to 100 uM & staurosporine 1.4 pM to 20 uM\n5. Time; 16 hr; 37 °C incubation\n6. Reagent; 5 uL; Caspase-Glo 3/7 reagent\n7. Time; 1 hr; Room Temperature\n8. Detection; Luminescence; Viewlux plate reader\nKeywords: caspase 3/7, apoptosis, rat kidney proximal tubule cells, luminescence, NTPHTS, NTPHTS_NCGC, NIEHS, EPA, DSSTox, MLSMR, MLSCN, NIH Roadmap, qHTS, NCGC", "values": [
      {"smiles": "C1OCOCO1", "caspase-3 activation": "4.25% (inactive)"},
      {"smiles": "COc1ccc2nc(N)sc2c1", "caspase-3 activation": "-6.26% (inactive)"},
      {"smiles": "C=CCc1ccc(OC)c(OC)c1", "caspase-3 activation": "-9.65% (inactive)"},
      {"smiles": "COc1ccc(/C=C/c2cc(OC)cc(=O)o2)cc1", "caspase-3 activation": "-25.6% (inactive)"},
      {"smiles": "COc1cc(/C=C/c2ccccc2)oc(=O)c1", "caspase-3 activation": "-8.4% (inactive)"},
      {"smiles": "Cc1c(N=C=O)cccc1N=C=O", "caspase-3 activation": "1.43% (inactive)"},
      {"smiles": "Cc1ccc([N+](=O)[O-])c(C)c1", "caspase-3 activation": "0.896% (inactive)"},
      {"smiles": "O[C@@H]([C@H](O)[C@@H](O)CBr)[C@@H](O)CBr", "caspase-3 activation": "-3.9% (inactive)"},
      {"smiles": "c1ccc2c(c1)c1cccc3ccc4cccc2c4c31", "caspase-3 activation": "-12.2% (inactive)"},
      {"smiles": "CCCCC(CC)CN", "note": "(stereo not given)", "outcome": "inactive"},
      {"smiles": "C=C(C)C1CC=C(C)C(O)C1", "note": "(stereo not given)", "caspase-3 activation": "-0.358% (inactive)"},
      {"smiles": "O=C(/C=C/c1ccc(O)c(O)c1)O[C@@H](C(=O)O)[C@@H](OC(=O)/C=C/c1ccc(O)c(O)c1)C(=O)O", "caspase-3 activation": "-10.2% (inactive)"},
      {"smiles": "Cc1ccccc1C", "outcome": "inactive"},
      {"smiles": "C=CCOC(=O)c1ccccc1C(=O)OCC=C", "caspase-3 activation": "1.71% (inactive)"},
      {"smiles": "CC(=O)OC/C=C(\\C)CCC=C(C)C", "caspase-3 activation": "2.98% (inactive)"},
      {"smiles": "C=CC(=C)CCC=C(C)C", "caspase-3 activation": "4.18% (inactive)"},
      {"smiles": "CC(C)=CCCC(C)CCO", "note": "(stereo not given)", "caspase-3 activation": "2.16% (inactive)"},
      {"smiles": "COC(=O)CCCCC(=O)OC", "caspase-3 activation": "-3.71% (inactive)"},
      {"smiles": "CCCN(CCC)C(=O)SCC", "caspase-3 activation": "-4.21% (inactive)"},
      {"smiles": "O=C1CCc2ccccc2O1", "caspase-3 activation": "-0.861% (inactive)"},
      {"smiles": "c1ccc2scnc2c1", "caspase-3 activation": "7.36% (inactive)"},
      {"smiles": "O=[N+]([O-])c1cccc(Cl)c1Cl", "caspase-3 activation": "-10% (inactive)"},
      {"smiles": "O=C1c2ccccc2C(=O)C1c1ccc2ccccc2n1", "caspase-3 activation": "-13.1% (inactive)"},
      {"smiles": "C/C=C\\c1ccc(OC)cc1", "caspase-3 activation": "-0.3% (inactive)"},
      {"smiles": "C=Cc1ccccc1Cl", "caspase-3 activation": "-5.11% (inactive)"},
      {"smiles": "Nc1ccc(S(=O)(=O)O)cc1", "caspase-3 activation": "-3.22% (inactive)"},
      {"smiles": "CC1(C)CC(N=C=O)CC(C)(CN=C=O)C1", "note": "(stereo not given)", "caspase-3 activation": "-2.82% (inactive)"},
      {"smiles": "Clc1cc(Cl)c(Cl)cc1Cl", "caspase-3 activation": "0.563% (inactive)"},
      {"smiles": "CCCCCCCCO", "caspase-3 activation": "-2.94% (inactive)"},
      {"smiles": "CC1=CC(C)(C)Nc2ccccc21", "outcome": "inactive"},
      {"smiles": "c1ccccc1", "outcome": "inactive"},
      {"smiles": "CCC(O)OC(O)CC", "note": "(stereo not given)", "outcome": "inactive"},
      {"smiles": "O=C(O)c1ccccc1C(c1ccc(O)cc1)c1ccc(O)cc1", "caspase-3 activation": "5.93% (inactive)"},
      {"smiles": "CCO", "caspase-3 activation": "-14.8% (inactive)"},
      {"smiles": "OCCNCCO", "caspase-3 activation": "2.41% (inactive)"},
      {"smiles": "CCO[Si](CCCN)(OCC)OCC", "caspase-3 activation": "-4.19% (inactive)"},
      {"smiles": "O=C(O)c1ccc(O)cc1O", "outcome": "inactive"},
      {"smiles": "CC1=C2[C@H](/C=C(\\C)C(=O)O)CC[C@@H](C)[C@H]2CC1", "caspase-3 activation": "6.06% (inactive)"},
      {"smiles": "S=C1NC=NC2N=CNC12", "note": "(stereo not given)", "caspase-3 activation": "4.94% (inactive)"},
      {"smiles": "CCCCCCCCCCCCCC(=O)O", "caspase-3 activation": "-11.2% (inactive)"}
    ]}
  ]
}
